Test results published in PubChem BioAssay (NCI).
This is part of a sample that, as a whole, favours compounds with a hit. Of some 83,000 tested, about 20% had one in any assay.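 Each cell line was grown in a 96-well plate and treated with one concentration of compound for 48 hours. Values below 10 were considered active.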 A number with no mark means an inactive call. Active and inactive are the calls of the source.

What was measured:
Assay in all cases: NCI-60 one-dose screen, 48 h (100 = growth as untreated, 0 = no growth, -100 = all killed)
Conditions in all cases: 10 µM unless noted
[1] = system: NCI-H23 lung
[2] = system: NCI-H322M lung
[3] = system: HOP-62 NSCLC
[4] = system: NCI-H460 lung
[5] = system: HOP-92 NSCLC
[6] = system: NCI-H522 lung
[7] = system: A549/ATCC NSCLC
[8] = system: 786-0 renal
[9] = system: COLO 205 colon
[10] = system: DU-145 prostate
[11] = system: K-562 leukemia
[12] = system: MALME-3M melanoma
[13] = system: MDA-MB-231 breast
[14] = system: RXF 393 renal
[15] = system: SF-268 CNS
[16] = system: SF-295 CNS
[17] = system: SF-539 CNS
[18] = system: UACC-257 melanoma
[19] = system: M14 melanoma
[20] = system: HCT-15 colon

SMILES | growth [1] | growth [2] | growth [3] | growth [4] | growth [5] | growth [6] | growth [7] | growth [8] | growth [9] [%] | growth [10] | growth [11] | growth [12] | growth [13] | growth [14] | growth [15] | growth [16] | growth [17] | growth [18] | growth [19] | growth [20]
CCC(C)(C)C(=O)O[C@H]1C[C@@H](C)C=C2C=C[C@H](C)[C@H](CC[C@@H]3CC=CC(=O)O3)[C@H]21 | 78% | 103% | 108% | 101% | 75.3% | 39.4% | 78.7% | 110% | 72.7 | 82.7% | 32.8% | 94.1% | 96.9% | 41.3% | 85.7% | 97.5% | 96.1% | 60.4% | 61.3% | 63.9%
Cc1ccc(Cc2cnc(NC(=O)CN3C(=O)/C(=C\c4ccccc4)SC3=S)s2)cc1 | 103% | 109% | 109% | 103% | 113% | 94.7% | 103% | 105% | 116 | 111% | 101% | 104% | 108% | 113% | 101% | 101% | 100% | 107% | 107% | 103%
O=c1oc2ccc(Br)cc2c(=O)n1-c1ccc(I)cc1F | 1.15% (active) | 4.56% (active) | 1.91% (active) | 3.43% (active) | -16.6% (active) | -13.4% (active) | 6.38% (active) | 2.68% (active) | 51.2 | 13.6% | 5.48% (active) | -28.3% (active) | -19.1% (active) | -1.04% (active) | 6.16% (active) | -61.3% (active) | 1.29% (active) | -16.3% (active) | -9.72% (active) | 1.62% (active)
CC(=O)c1ccc2oc(=O)n(Cc3ccc(C#N)cc3)c(=O)c2c1 | 103% | 100% | 103% | 106% | 95.2% | 99.5% | 103% | 103% | 114 | 111% | 117% | 96.9% | 107% | 114% | 99.1% | 99.1% | 96.8% | 108% | 108% | 98.9%
O=C(Nc1ccc(Br)cc1F)c1cc(I)ccc1O | 4.95% (active) | 2.64% (active) | 0.452% (active) | 6.01% (active) | -27.7% (active) | -30% (active) | 4.34% (active) | 2.92% (active) | 104 | 17.2% | 10.3% | -20.4% (active) | 32.3% | 1.53% (active) | 12.7% | 0.923% (active) | 9.06% (active) | -12.9% (active) | 16.8% | 11.9%
Oc1ccc(-c2nc(-c3ccc4oc5ccc(-c6[nH]c(-c7ccc(O)cc7)nc6-c6ccccc6)cc5c4c3)c(-c3ccccc3)[nH]2)cc1 | 43.9% | 78.6% | 73.3% | 59.1% | 25.7% | 59.4% | 65.8% | 86.4% | 53.8 | 89% | 22.7% | 43.1% | 59.5% | 84.9% | 63.5% | 15.6% | 79.4% | 34.5% | 65.5% | 78.8%
CCCCC1COc2cccc3c2N1C=C/C3=C\C(=O)N(C)c1ccccc1 (stereo not given) | 26.6% | 89.2% | 78.2% | 64% | 48.4% | 55.6% | 71.6% | 79.3% | 72.9 | 82.9% | 26.2% | 59.9% | 62.9% | 89.6% | 70.4% | 52.2% | 84% | 53% | 65.1% | 86.3%
CC1=C(CC(=O)c2cccc([N+](=O)[O-])c2)C(=O)c2ccccc2C1=O | -24.9% (active) | 68.7% | -67.2% (active) | -20.9% (active) | -22.3% (active) | -47.2% (active) | -15.3% (active) | -53.2% (active) | 108 | -57% (active) | -4.57% (active) | -87.5% (active) | -17.7% (active) | -26% (active) | -33.4% (active) | -58.2% (active) | -22.1% (active) | -13.7% (active) | -41.9% (active) | 19.5%
O=c1oc2ccc(Cl)cc2c(=O)n1-c1ccc(I)cc1F | 2.29% (active) | 6.37% (active) | 0.787% (active) | 2.33% (active) | -16.5% (active) | -15.5% (active) | 7.89% (active) | 2.82% (active) | 53 | 15.6% | 7.73% (active) | -29.2% (active) | -20.5% (active) | -5.52% (active) | 8.08% (active) | -57.8% (active) | 2.55% (active) | -16.9% (active) | 2.42% (active) | 3.56% (active)
S=C1NC2(c3ccccc3)CCC(=S)N2c2ccccc21 (stereo not given) | 103% | 95.8% | 98.2% | 108% | 99.1% | 90.7% | 101% | 104% | 117 | 115% | 93.6% | 99.5% | 90.9% | 116% | 102% | 107% | 107% | 110% | 103% | 102%
O=C(Nc1ccc(F)cc1F)c1cc(I)ccc1O | 8.86% (active) | 8.13% (active) | 2.05% (active) | 6.03% (active) | -20% (active) | -12.4% (active) | 6.86% (active) | 12.3% | 77.8 | 19.1% | 9.06% (active) | -17.6% (active) | 35.2% | -1.12% (active) | 16.1% | 1.39% (active) | 13.3% | -9.13% (active) | 16.7% | 15.9%
COc1cc(/C=C2\CCC/C(=C\c3cc(CN4CCCCC4)c(O)c(OC)c3)C2=O)cc(CN2CCCCC2)c1O | 74.6% | 85.9% | 88.1% | 72.7% | 47% | 87% | 89.7% | 72.4% | 88.4 | 83.1% | 38.8% | 90.3% | 69.3% | 61.7% | 73.5% | 96.8% | 73% | 95.4% | 99% | 52.3%
Cc1nc2ccccc2c(/C=C/c2ccc(F)cc2)c1C(N)=O | 101% | 110% | 95.2% | 108% | 105% | 94.3% | 97.7% | 99.8% | 114 | 105% | 95.8% | 105% | 92% | 106% | 96.4% | 102% | 102% | 99.9% | 103% | 108%
CN1C(=O)N(C)C2Nn3c(s/c(=C4\C(=O)N(CCc5ccccc5)c5ccccc54)c3=O)=NC21 (stereo not given) | 72% | 72.6% | 75.9% | 95.4% | 93.2% | 36.7% | 55.6% | 61.8% | 60.1 | 63% | 34.9% | 85.1% | 80.5% | 64.1% | 60.9% | 72% | 48.4% | 62.3% | 57.3% | 44.6%
O=C1NC(=O)C(=Cc2cn(Cc3cn(Cc4ccc(Cl)cc4Cl)nn3)c3ccccc23)C(=O)N1 | 81.4% | 92.4% | 94.3% | 51.7% | 92.6% | 77.7% | 101% | 106% | 122 | 98.9% | 75.5% | 91.5% | 81.9% | 85.2% | 84.8% | 89.6% | 93% | 95.8% | 96.8% | 90.4%
